# An excerpt weighted towards active compounds, which were near 17% of everything screened.
# TDP1 cell noCPT – qHTS for Inhibitors of human tyrosyl-DNA phosphodiesterase 1 (TDP1): qHTS in cells in absence of CPT; DT40 Tdp1-/- hTDP1 cells, no CPT, ATP luminescence, 48 h; 420,000 compounds, 15% hits; Potency, µM (series often up to 46.2 µM), inactives show at the highest dose activity change, negative = growth inhibition, usual class: inhibitors; also: % is scaled to controls: 0 for no effect and ±100 for the full control effect; nearly all actives have a fitted effect of over 55% in size
#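 Compound effects on proliferation are scored in DT40 Tdp1-/-;hTDP1 cells in the absence of CPT. ATP levels (CellTiter-Glo luminescence) are recorded after a ≥48 hr, 37 °C incubation.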
# ClpP mod – qHTS Assay for Activators of ClpP; ATP-dependent Clp protease proteolytic subunit (Bacillus subtilis (strain 168)), P80244; purified B. subtilis ClpP, FRET peptide cleavage, 20 min; Potency, µM (highest dose often 57.5 µM), without a hit: top-dose activity change, negative = active; 340,000 compounds, 1.9% hits; AID 651965, 2013; active = well fitted falling curve with a large enough effect; inconclusive = small, poorly fitted or top-dose-only effect; inactive = no such curve, though single readings can be large or run the other way; also: the source files actives as falling curves though it sought activators and does not explain the sign; nearly all actives have a fitted effect of over 65% in size
#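 Purified B. subtilis ClpP, 10 microg/mL final in Tris/HCl pH8 with KCl, BSA, glycerol and Tween-20, cleaved an Abz/nitrotyrosine-quenched decapeptide. Fluorescence (ex 320, em 430) was read at 0 and 20 min at room temperature. Delta was normalized to 5.8 microM ADEP and DMSO/no-enzyme controls.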
# DT40 TDP1 CPT – DT40-hTDP1 cell growth loss with CPT; chicken DT40 Tdp1-/-;hTDP1 cells + 20 nM CPT, ATP luminescence, 48 h; 420,000 compounds, 12% hits; Potency, µM (series often up to 46.2 µM), for inactives: at the top dose activity change, negative = growth inhibition, most hits filed as inhibitors; also: % is scaled to controls: 0 for no effect and ±100 for the full control effect; nearly all actives have a fitted effect of over 55% in size
#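 Cell growth measured by CellTiter-Glo luminescence after a minimum 48 h, 37 C compound exposure with 20 nM CPT in Tdp1-knockout DT40 cells stably expressing hTDP1, seeded 400/well; qHTS titration format.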
# TDP1 block – inhibitors of human tyrosyl-DNA phosphodiesterase TDP1; Q9NUW8; recombinant TDP1, AlphaScreen DNA substrate cleavage; Potency, µM (titrated, usually from 130 µM), inactives show top-dose activity change, negative = inhibition, actives largely listed as inhibitors; 350,000 compounds, 0.28% hits; AID 485290; also: % is scaled to controls: 0 for no effect and ±100 for the full control effect; nearly all actives have a fitted effect of over 40% in size
# Target sequence (Q9NUW8 whole entry, looked up): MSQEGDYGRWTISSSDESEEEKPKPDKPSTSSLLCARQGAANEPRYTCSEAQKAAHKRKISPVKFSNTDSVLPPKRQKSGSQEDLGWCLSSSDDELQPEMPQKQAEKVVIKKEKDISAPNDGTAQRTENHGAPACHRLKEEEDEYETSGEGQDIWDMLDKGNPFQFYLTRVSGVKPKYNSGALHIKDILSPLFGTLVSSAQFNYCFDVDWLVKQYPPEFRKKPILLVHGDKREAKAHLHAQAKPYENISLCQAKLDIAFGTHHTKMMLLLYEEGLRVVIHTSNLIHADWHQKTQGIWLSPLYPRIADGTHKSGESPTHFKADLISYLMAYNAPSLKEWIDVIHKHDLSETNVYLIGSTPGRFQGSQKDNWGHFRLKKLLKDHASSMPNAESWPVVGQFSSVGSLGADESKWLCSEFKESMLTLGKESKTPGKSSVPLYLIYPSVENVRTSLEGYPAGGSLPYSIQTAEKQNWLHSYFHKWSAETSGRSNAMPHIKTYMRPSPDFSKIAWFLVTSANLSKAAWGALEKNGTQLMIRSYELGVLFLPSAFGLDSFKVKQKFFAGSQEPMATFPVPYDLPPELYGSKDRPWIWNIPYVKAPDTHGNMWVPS
#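 AlphaScreen read-out: signal falls as enzyme removes the 3' tyrosine-FITC from a 5'-biotinylated DNA oligo (15 nM, 5 min, RT). Enzyme was E. coli-made recombinant Tdp1 at 1 nM, exposed to compound for 15 min beforehand; beads 10 ug/ml, 10 min.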
# An asterisk follows results filed as active; ? = inconclusive; / = no result shown; ! = a repeat was not active; [ ] = another dose, or the depositor's remark. Unless noted, calls follow the shape of the dose curve; as a rule, active = well fitted curve in the direction sought with a large enough effect; inconclusive = small, poorly fitted or top-dose-only effect, or another doubt; inactive = no such curve, though single readings can be large; an effect the other way counts as inactive or inconclusive. Potency is read from the fitted curve at half-maximal effect.
SMILES,TDP1 cell noCPT,ClpP mod,DT40 TDP1 CPT,TDP1 block
O=C(Nc1ccc2nc(N3CCOCC3)sc2c1)c1cc2ccccc2o1,?,173%,23µM*,/
O=c1c2cc(N3CCOCC3)ccc2[nH]c(=S)n1Cc1ccco1,21µM*,0%,?,-5%
CC(C)Cn1c(/C=C/c2ccccc2)nc2ccccc21,?,7.1µM*,?,-8%
CC1Cc2ccccc2N1Cc1ccc([N+](=O)[O-])cc1 (centres undefined),-22%,/,-28%,16%
CCOC(=O)c1c(NC(=O)C2C3C=CC(CC3)C2C(=O)O)sc(C)c1C (centres undefined),?,28µM*,-21%,-3%
COc1ccccc1N1CCN(C(CNS(C)(=O)=O)c2cccnc2)CC1 (centres undefined),-13%,0%,2%,2%
Cc1ccc(-n2c(C)cc(C(=O)CN3CCCCC3)c2C)cc1,?,/,?,6%
COC(=O)[C@H](Cc1ccccc1)NC(=O)c1cc(COc2c(F)cccc2F)on1,-13%,-4%,-24%,-8%
COCc1ccc(CN2CCC(n3nccc3NC(=O)CCOc3ccccc3)CC2)o1,9%,-2%,9%,1%[56.1 µM]
C/C(=N\Nc1cccc2cccnc12)c1ccc[nH]1,4.6µM*,-2%,2.6µM*,12%
COc1ccc(S(=O)(=O)N(CC(=O)Nc2ccc(F)c(Cl)c2)c2ccc(C)cc2)cc1OC,/,0%,/,0%
COC(=O)c1c(NC(=O)c2ccc(C(C)(C)C)cc2)sc2c1CCC(C)C2 (centres undefined),6%,4%,11%,-6%[12.3 µM]
CCN(C[C@H]1N[C@@](CC)(C(=O)OC)[C@H]2C(=O)N(Cc3ccccc3)C(=O)[C@@H]12)S(=O)(=O)c1ccc(C(C)(C)C)cc1,23µM*,-3%,13µM*,-1%
COC(=O)c1ccccc1NC(=O)CCC(=O)N1CCSc2ccccc21,-21%,-13%,-8%,/
CCOC(=O)[C@H]1[C@H]2COc3ccc(OC)cc3[C@@H]2N2C(=O)CN(C)C(=O)[C@@]12C,-19%,3%,-8%,0%
Cc1cc([N+](=O)[O-])nn1CC(=O)NCc1ccc(Cl)cc1,-21%,2%,-15%,/
COc1cc(=O)n2c(c1C(=O)N(C)Cc1nonc1C)CCN(C(=O)c1cc(C)ccc1C)CC2,-4%,/,6%,/
Cc1ccccc1NC(=O)c1sc2nc(N3CCOCC3)c3c(c2c1N)CC(C)(C)OC3,?,-28%,-21%,-2%
CCc1nc2c(OCC3CCCCC3)cccn2c1N(C=O)Cc1ccc(OC)cc1,21µM*,-2%,21µM*,/
NC(=O)c1sc(-c2ccsc2)cc1NS(=O)(=O)c1ccc(C(F)(F)F)cc1,?,/,-24%,/
Cc1c(Cl)c([N+](=O)[O-])nn1CCCC(=O)Nc1cc(Oc2ccccc2)cc([N+](=O)[O-])c1,?,?,21µM*,1%
CC12CCC=CC1=C(C=O)C1C2CCC2(C)C(O)CCC12 (centres undefined),26µM*,/,?,/
COc1ccc(OC)c(CN2CCN(S(=O)(=O)c3ccccc3)CC2)c1,-20%,1%,-2%,2%
CCC1(C2CCN(Cc3ccccn3)CC2)NC(=O)N(CC2COc3ccccc3O2)C1=O (centres undefined),-7%,/,-7%[9.04 µM],/
O=C1c2ccccc2C(=O)N1c1cccc(Cl)c1,/,/,/,0%
SMILES,TDP1 cell noCPT,ClpP mod,DT40 TDP1 CPT,TDP1 block
Cc1nc(NCCN2CCOCC2)c2oc3ccccc3c2n1,-18%,-3%,6%,0%
COc1ccc(CNC(=O)c2cc(-c3cccc(Cl)c3)on2)cc1,-29%,-2%,?,8%
Cc1ccc(-c2nnc(-c3ccc4ccccc4c3)o2)cc1,?,14µM*,?,/
CC(=O)Nc1sc(C)c(C)c1C(=O)OCC(=O)N(C)C1CCS(=O)(=O)C1 (centres undefined),-10%,35µM*,0%,-7%
COC(=O)c1ccc(Nc2nc(-c3ccc(C)cc3)nc3ccccc23)cc1,7.3µM*,4%,13µM*,/
NC(c1csc(Nc2ncccn2)n1)c1ccccc1Cl (centres undefined),21µM*,1%,21µM*,/
COc1ccc(Cl)c(Cn2c(NCCN)nc3c2c(=O)n(C)c(=O)n3C)c1,?,-3%,?,7%
COc1cc(C(=O)N/N=C/c2ccc3c(c2)c2ccccc2n3C)ccc1O,15µM*,28µM*,?,6%
Cc1ccc(NC(=O)C2(C)Cc3ccccc3C(=O)O2)c(C)c1 (centres undefined),?,0%,-14%,-8%
O=C1C=CC(=O)N1c1ccc2ccccc2c1,5.2µM*,/,4.1µM*,/
COC(=O)c1nccnc1C(=O)Nc1ccccc1N1CCOCC1,-3%,2%,-3%,2%
O=S(=O)(Cc1ccccc1)c1ccccc1-c1nnc(-c2ccccc2)o1,16µM*,44%,16µM*,-4%
Cc1ccc(NC(=O)CSc2nnc(-c3nnn(-c4ccc(F)cc4)c3C)o2)cc1Br,-13%,-4%,?,2%
CCCOc1ccc(CSc2nc3ccccc3[nH]2)cc1,8.2µM*,-1%,8.2µM*,-2%
CCCCNC(=O)Nc1ccc2c(c1)N(C)C(=O)c1ccccc1S2,16µM*,-27%,?,6%
CCCNC(=O)C1(C)CCCN(C(=O)c2ccccc2F)C1 (centres undefined),1%,-1%,5%,/
O=C(Nc1ccccc1C(=O)N1CCCCC1)c1cc(F)c(F)cc1Cl,-5%,-2%,-2%,-4%
O=C(NCCCc1ccccc1)c1cc(COc2ccc(F)cc2Cl)on1,?,0%,21µM*,-10%
Cc1ccc(NC(=O)CSc2nnc3ccccn23)cc1S(=O)(=O)N1CCOCC1,-11%,/,-14%,4%
COc1cc(OC)cc(C(=O)N/N=C/c2ccc(OC)c(COc3ccc(F)cc3)c2)c1,2.9µM*,-5%,2.3µM*,4%
COc1cccc(N2C(=O)CSC23C(=O)N(CC(=O)Nc2cccc(Cl)c2)c2ccccc23)c1 (centres undefined),?,0%,18µM*,2%
CCCCCCSc1ccc(-c2nc3ccc(C)cn3c2NCc2ccccc2)cc1OC,18µM*,3%,16µM*,0%
O=C(NCCC1=CCCCC1)c1ccc2c(=O)n3nc(Nc4ccccc4)sc3nc2c1,3.7µM*,-2%,2.3µM*,3%
CS(=O)(=O)Nc1cccc(C2=NN(C(=O)c3ccccc3Cl)C(c3ccccc3O)C2)c1 (centres undefined),29µM*,1%,15µM*,5%
NC(=O)CSc1ccc2nnc(-c3ccncc3)n2n1,-17%,5%,10%,3%
CCN(CC)CCc1nc(-c2ccccc2)no1,4.1µM*!,-2%,6.5µM*!,9%[21 µM]
CCOC(=O)CSc1nc2nc(Cl)c(Cl)nc2[nH]1,?,4%,?,/

# High-throughput results (PubChem BioAssay)
